FAS-TE inh: FAS thioesterase (human) inhibition; inhibition, % at 15 µM; recombinant FAS-TE, OMFH fluorogenic substrate, fluorescence endpoint; actives 0.67% (n = 360,000); AID 602261; P49327;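 active means compounds whose normalised, plate-corrected inhibition of enzyme fluorescence in the single-dose primary screen is 50% or more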;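 further: 0% = DMSO with enzyme and 100% = substrate without enzyme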
H9c2 protect: myocardial damage modulation in H9c2 cells; protection from H2O2 cell death, % at 20 µM; actives 0.63% (n = 360,000); H9c2 cardiomyocytes, H2O2 injury protection, ATPLite, 2 h; AID 588492;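 active means compounds giving at least 50% protection of heart cells from peroxide-induced death in the single-dose screen, raw or plate-pattern-corrected value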;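 further: 0% = DMSO wells with peroxide and 100% = DMSO wells without peroxide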
PLC-beta3 inh: PLC-beta3 (human) inhibition, primary screen. inhibition, % at 12.2 µM. actives 0.18% (n = 370,000). Q01970. Purified PLC-beta3, fluorogenic substrate, fluorescence; in the data active means inhibition above about 11%;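 further: 0% = median of compound wells on plate and 100% = full blocker control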
Target sequence (Q01970 whole entry, looked up): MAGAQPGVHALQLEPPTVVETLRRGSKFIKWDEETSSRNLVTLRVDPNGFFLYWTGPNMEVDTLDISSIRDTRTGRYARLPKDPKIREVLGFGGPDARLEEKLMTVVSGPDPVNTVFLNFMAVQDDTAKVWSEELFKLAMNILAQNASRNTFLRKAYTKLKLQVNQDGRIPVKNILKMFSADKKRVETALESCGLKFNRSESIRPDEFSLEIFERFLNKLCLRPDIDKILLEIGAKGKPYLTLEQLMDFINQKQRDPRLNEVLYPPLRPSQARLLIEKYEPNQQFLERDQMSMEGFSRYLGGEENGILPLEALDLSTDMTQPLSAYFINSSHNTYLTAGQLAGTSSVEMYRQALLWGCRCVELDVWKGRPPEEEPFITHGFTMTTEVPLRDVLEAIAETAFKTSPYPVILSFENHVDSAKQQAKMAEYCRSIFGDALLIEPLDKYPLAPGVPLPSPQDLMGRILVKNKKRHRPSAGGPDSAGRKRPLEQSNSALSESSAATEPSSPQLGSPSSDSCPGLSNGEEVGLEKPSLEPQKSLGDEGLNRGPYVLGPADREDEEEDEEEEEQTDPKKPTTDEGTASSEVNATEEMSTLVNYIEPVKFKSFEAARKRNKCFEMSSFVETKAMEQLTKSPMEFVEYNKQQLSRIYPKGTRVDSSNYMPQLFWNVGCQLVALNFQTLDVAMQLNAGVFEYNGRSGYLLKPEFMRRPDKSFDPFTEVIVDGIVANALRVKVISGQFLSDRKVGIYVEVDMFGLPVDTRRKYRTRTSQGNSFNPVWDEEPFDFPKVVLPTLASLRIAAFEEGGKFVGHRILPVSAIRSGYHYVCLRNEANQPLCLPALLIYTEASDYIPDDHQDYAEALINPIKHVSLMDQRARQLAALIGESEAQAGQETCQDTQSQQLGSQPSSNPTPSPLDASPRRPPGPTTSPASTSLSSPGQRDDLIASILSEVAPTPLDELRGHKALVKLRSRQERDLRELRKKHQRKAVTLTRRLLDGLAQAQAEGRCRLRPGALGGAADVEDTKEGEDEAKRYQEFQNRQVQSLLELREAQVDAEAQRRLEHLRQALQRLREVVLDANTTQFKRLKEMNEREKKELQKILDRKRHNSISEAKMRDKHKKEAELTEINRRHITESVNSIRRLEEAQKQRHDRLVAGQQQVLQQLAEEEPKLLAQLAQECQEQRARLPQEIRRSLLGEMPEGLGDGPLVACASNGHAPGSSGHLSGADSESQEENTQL
PLC-gamma1 inh: inhibitors of human phospholipase C gamma1; purified PLC-gamma1, fluorogenic substrate, fluorescence; inhibition, % at 12.2 µM; actives 0.84% (n = 370,000); P19174; in the data active means inhibition above about 9.5%
An asterisk follows results filed as active; i = inactive; . = no result given. Rows were chosen to be rich in hits. Some 2.2% of all compounds tested hit in one or more screens of this group.

SMILES | FAS-TE inh | H9c2 protect | PLC-beta3 inh | PLC-gamma1 inh
O=C(CCn1c(=O)oc2ccccc21)N(Cc1ccccc1)c1ccccc1 | 20 | 73* | 3 | 3
O=c1[nH]ccc2c(O)cccc12 | -3 | 90* | -15 | -8
COc1ccc(CN2C3=N[C@H](c4ccccc4)CC(=O)N3/C(=C\c3ccccc3)C2c2ccco2)c(OC)c1 (stereo partly specified) | . | . | -1 | -2
O=C(NCc1ccccc1Cl)O[C@H]1CC[C@@]23CCCN2C(=O)CCC[C@H]3C1 | . | . | 2 | 3
COc1ccc(N(CC(=O)Nc2cccc(C(=O)O)c2)S(=O)(=O)c2c(C)noc2C)cc1 | -5 | 5 | 8 | 13*
CCCc1cc2c(cc1NC(=O)c1ccc(Br)cc1)OCO2 | -5 | 56* | 1 | -1
CCOc1ccc(CN(C)C(=O)c2cc(S(=O)(=O)N3CCCC3)ccc2C)cc1 | 4 | -10 | -13 | -8
COc1ccc(-n2c(SCC(=O)NNC(=S)Nc3ccc(C)cc3)nnc2-c2ccccc2)cc1 | . | . | -1 | 0
O=C(COC(=O)C1=COCCO1)Nc1cccc(Oc2ccccc2)c1 | -5 | -1 | -1 | -1
COc1cc(C(=O)N/N=C/c2ccc(OC(=O)c3ccccc3)c(OC)c2)ccc1O | 4 | 52* | -2 | 4
CCOC(=O)N(NC(=O)C(O)(C(C)C)C(C)C)c1ccccc1 | 0 | 4 | -2 | -1
Cc1cc(C)n(CCC(=O)N/N=C/c2ccc(O)cc2O)n1 | -12 | 55* | -1 | 4
CCOC(=O)C1=C(C)NC(=O)NC1C1CC=CCC1 (stereo unspecified) | -5 | 4 | 1 | 4
COc1cc(/C=C(\C#N)c2nc3ccccc3[nH]2)ccc1Oc1ccc([N+](=O)[O-])cn1 | 26 | 76* | -164 | -137
Cc1nn(Cc2ccc(C(=O)N3CCN(C(=O)c4ccco4)CC3)o2)c(C)c1[N+](=O)[O-] | 6 | 54* | -2 | -1
COc1ccc(S(=O)(=O)NNS(=O)(=O)c2ccc(OC)c(OC)c2)cc1OC | -2 | 4 | . | .
O=[N+]([O-])c1ccc(N/N=C\c2ccccc2OCc2ccccc2)cc1 | 8 | -4 | -21 | -13
C[C@@H]1CN([C@H](C)CO)S(=O)(=O)c2ccc(C#Cc3ccccc3F)cc2O[C@H]1CN(C)C(=O)c1ccc2c(c1)OCO2 | 38 | 106* | -17 | -10
O=C(Nc1cccc(NC(=O)c2cc([N+](=O)[O-])ccc2Cl)n1)c1cc([N+](=O)[O-])ccc1Cl | 57* | -8 | . | .
Nc1c(C(=O)NCC2CCCO2)c2nc3ccccc3nc2n1-c1ccccc1 (stereo unspecified) | -1 | 55* | i | i
O=[N+]([O-])c1ccc(CS(=O)(=O)c2ncn[nH]2)cc1 | -6 | 7 | 0 | 3
COc1ccc(S(=O)(=O)Nc2ccccc2C)cc1 | -3 | -6 | 1 | 0
O=C(CCc1nc2ccccc2c(=O)[nH]1)OCCOc1ccc(Cl)cc1 | 6 | 66* | 3 | 0
O=C(NC(Cc1ccccc1)C(=O)O)/C(=C\c1cccc([N+](=O)[O-])c1)NC(=O)c1ccco1 (stereo unspecified) | 8 | 2 | -10 | -6
CCCC(c1nnnn1C(C)(C)CC)N(CCCO)Cc1cc2cc(C)cc(C)c2[nH]c1=O (stereo unspecified) | -4 | 59* | -180 | -145
SMILES | FAS-TE inh | H9c2 protect | PLC-beta3 inh | PLC-gamma1 inh
COc1ccc(C(=O)COC(=O)Cc2n[nH]c(=O)c3ccccc23)c(OC)c1 | -8 | 62* | -58 | -53
C=CCn1c(COc2ccc(C)cc2)nnc1SCC(=O)c1ccc(-c2ccccc2)cc1 | . | . | 2 | 3
CCOc1ccc(NC(=O)CN(C)C(=O)CSCc2c(C)noc2C)cc1OCC | -3 | -3 | -8 | 7
Cn1cc(C(=O)c2ccc(Cl)cc2Cl)cc1C(=O)N/N=C(\N)COc1ccccc1 | 2 | 25 | -3 | -3
CN(Cc1ccccc1)Cc1cc(=O)oc2ccc3ccccc3c12 | 27 | -2 | -28 | -19
Cc1c(C(=O)NCC2COc3ccccc3O2)oc2ccc(S(=O)(=O)N3CCOCC3)cc12 (stereo unspecified) | 28 | 60* | 6 | 0
Cc1c(NC(=O)c2cc(-c3cccs3)nc3ccccc23)c(=O)n(-c2ccccc2)n1C | -1 | 18 | -20 | -19
COc1ccc(C=CC(=O)c2ccc3cc(OC)c(OC)cc3c2)cc1OC | 4 | 53* | -262 | -162
CC(C)C[C@H]1COc2cccc(N3CCCCC3)c2S(=O)(=O)N1 | . | . | 0 | -6
CCc1nnc(NC(=O)C2CCCN(c3nc4ccccc4s3)C2)s1 (stereo unspecified) | 0 | 3 | -88 | 11*
Nc1c(C(=O)N/N=C/c2cccnc2)oc2nc(-c3ccco3)cc(-c3ccco3)c12 | -11 | 77* | -135 | -85
NC(=O)c1cccc(Nc2nc(C(N)CCc3ccccc3)cs2)n1 (stereo unspecified) | 0 | 77* | 0 | 0
Cc1c(NC(=O)Cn2[nH]c(=O)c3ccccc3c2=O)c(=O)n(-c2ccccc2)n1C | -12 | 64* | 4 | 2
CCn1nc(C(=O)Nc2nc(-c3ccccn3)cs2)c2ccccc2c1=O | 6 | 79* | -14 | -2
COc1ccccc1N1CCN(S(=O)(=O)CCNC(=O)C2CC2)CC1 | -6 | 0 | -3 | 4
CC(=O)c1ccc(-c2ccc(C(=O)Nc3nc(-c4ccccn4)cs3)o2)cc1 | 3 | 99* | -182 | -144
CCc1nnc(NC(=O)CCC(=O)N2CCN(C3c4ccccc4-c4ccccc43)CC2)s1 | 4 | 61* | 0 | 2
CC(=O)Nc1ccc(-c2ccnc3c2CC(C(=O)Nc2cccc(N(C)C)c2)O3)cc1 (stereo unspecified) | -4 | 15 | 5 | 6
COc1cccc(-c2cc3nc(C)c(C)c(N4CCN(C(=O)c5ccoc5)CC4)n3n2)c1 | 15 | 56* | -22 | -18
Cc1cc(NC(=O)C2CCCCC2)nc2c1c(=O)oc1ccccc12 | 17 | 101* | -2 | -2
C=CCNc1nc(-c2ccccn2)nnc1-c1ccccc1 | -9 | 73* | 1 | 0
COc1ccc(CNC(N)=O)cc1 | -7 | 1 | 3 | -1
C=CCn1cnc2c(c1=O)c1nc3ccccc3nc1n2/N=C/c1ccccn1 | -4 | 98* | -4 | -3
FC(F)(F)c1cccc(N2CCN(C3=Nc4ccccc4Sc4ccccc43)CC2)c1 | . | . | -2 | 1
O=C(NNC(=S)NC(=O)c1cccc([N+](=O)[O-])c1)c1ccc(Br)cc1 | 10 | 56* | -3 | 3
SMILES | FAS-TE inh | H9c2 protect | PLC-beta3 inh | PLC-gamma1 inh
Brc1ccc(OCCCCCN2CCOCC2)cc1 | -2 | 0 | 5 | 9.7*
CCOC(=O)c1ccccc1NC(=O)COC(=O)c1ccc(C)c(S(=O)(=O)N2CCOCC2)c1 | 23 | 0 | 1 | 0
COc1cc(C(=O)NCC(=O)N2CCN(S(=O)(=O)c3ccccc3)CC2)cc(OC)c1OC | -5 | 10 | 2 | -1
Cc1cc(C)c(C)c(OCC(=O)NCC2CCCO2)c1 (stereo unspecified) | -9 | 3 | 4 | 12*
COc1cc(C(=S)N2CCN(c3ccccc3Cl)CC2)cc(O)c1O | -7 | 85* | -6 | -2
COc1ccc(-n2nnnc2SCC(=O)Nc2c(C)n[nH]c2C)cc1 | -8 | 1 | 3 | 2
CCN(CC)CCn1c2c(c(SCC(=O)Nc3cccc(C(C)=O)c3)nc1=O)CCCC2 | -3 | 75* | -5 | 0
CCOC(=O)c1sc(N2N=C(C)/C(=C\c3ccc(OCC(=O)OC)cc3)C2=O)nc1C | -7 | 58* | -7 | -8

Source: PubChem BioAssay (several laboratories)
